Assay outcomes (PubChem BioAssay)
proKLK7 act: proKLK7 (human) activation, primary screen; actives 0.9% (n = 370,000); AID 652039; purified proKLK7, EDANS-DABCYL substrate fluorescence; 100% is mature enzyme control, 0% vehicle; activation, % at 7 µM;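 active = activation above the mean of all tested compounds plus 3 SD, computed per campaign excluding outliers beyond control limits, cut at about 13% in these data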
ADAM17 inh: inhibits human ADAM17; P78536; recombinant ADAM17, EDANS/DABCYL FRET peptide cleavage; inhibition, % at 6.95 µM; actives 0.83% (n = 370,000); AID 720648;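 active = inhibition above the mean of compounds lying between control limits plus 3 SD, set per campaign, cut at about 8.5% in these data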;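 also: 0% = DMSO-only wells as the low control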
MPTP inh: blocks calcium-induced mitochondrial swelling; AID 602449; inhibition, % at 10 µM; isolated mouse mitochondria, Ca2+ swelling absorbance, 30 min; actives 1.4% (n = 360,000);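 active = inhibition of 50% or more, scaled per plate between neutral and stimulator controls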;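 also: 0% = DMSO wells given calcium and 100% = 1 mM EGTA wells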
rCAG RNA binder: r(CAG) repeat RNA binding; TO-PRO-1 dye displacement fluorescence; inhibition, % at 3 µM; actives 1.3% (n = 370,000);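 active = inhibition above the plate cutoff, the mean of all test compounds on that plate plus 3 SD, cut at about 35% in these data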;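 also: 0% = DMSO alone and 100% = 100 µM mitoxantrone as full dye displacement; higher means more dye released from RNA so lower well fluorescence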
ADAM10 inh: inhibits human ADAM10; actives 0.62% (n = 370,000); inhibition, % at 7 µM; O14672; AID 720582; recombinant ADAM10, EDANS/DABCYL FRET peptide cleavage, 3 h;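 active = inhibition above a per-campaign cutoff equal to the mean of compounds falling between control-based bounds plus 3 SD, cut at about 20% in these data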;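 also: 0% = DMSO wells while the 100% control is not disclosed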
Target sequence (O14672 214-748 limits assumed): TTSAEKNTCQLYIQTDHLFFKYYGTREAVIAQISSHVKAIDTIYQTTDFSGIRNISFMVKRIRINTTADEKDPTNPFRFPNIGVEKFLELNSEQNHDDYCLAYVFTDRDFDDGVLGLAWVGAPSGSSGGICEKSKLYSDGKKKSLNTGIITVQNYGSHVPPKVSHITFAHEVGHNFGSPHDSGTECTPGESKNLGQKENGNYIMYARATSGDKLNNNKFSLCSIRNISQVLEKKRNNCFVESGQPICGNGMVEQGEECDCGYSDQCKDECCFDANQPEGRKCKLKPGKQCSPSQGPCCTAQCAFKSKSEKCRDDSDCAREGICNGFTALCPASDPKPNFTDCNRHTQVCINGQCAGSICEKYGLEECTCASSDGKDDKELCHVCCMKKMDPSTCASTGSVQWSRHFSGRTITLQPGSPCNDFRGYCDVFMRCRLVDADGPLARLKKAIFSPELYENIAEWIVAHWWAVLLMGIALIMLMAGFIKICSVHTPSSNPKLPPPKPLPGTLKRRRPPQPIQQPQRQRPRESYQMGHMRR
DSG3 Ab inh: blocks pemphigus antibody binding to human desmoglein-3; DSG3-coupled beads, scFv-anti-DSG3-GFP binding, flow cytometry; hits give low values; binding (percent of control), % at 10 µM; actives 0.48% (n = 310,000); P32926;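 active = binding more than 3 SD below its plate's average and above zero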;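 also: hits lower antibody fragment binding to DSG3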
Rh123 counter: mitochondrial membrane potential, counter-screen; AID 624504; shares compounds with MPTP inh; isolated mitochondria, Rhodamine 123 fluorescence; actives 78% (n = 5,000); inhibition, % at 10 µM; in the data active = inhibition above about 22%;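 also: 0% = DMSO vehicle and 100% = positive control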
MPTP swell DR: MPTP inhibition, dose response swelling confirmation | AID 651561 | shares compounds with MPTP inh | IC50, µM | isolated mitochondria swelling, absorbance | actives 58% (n = 780); in the data active = IC50 below about 20 µM
MPTP counter DR: MPTP inhibitor counter-screen activity, dose response. shares compounds with MPTP inh. isolated mitochondria counterscreen, fluorescence read-out. IC50, µM. actives 49% (n = 780). AID 651564; in the data active = IC50 below about 80 µM
Numbers without * were called inactive; i = inactive; ? = inconclusive; nt = no result shown. Hits are enriched below; roughly 4.7% of the tested compounds scored in any of these assays.

SMILES	proKLK7 act	ADAM17 inh	MPTP inh	rCAG RNA binder	ADAM10 inh	DSG3 Ab inh	Rh123 counter	others
CCc1ccc(NC(=O)Nc2cccc(OC)c2)cc1	0	3	63*	2	2	91	77*
O=C(COC(=O)c1ccc(S(=O)(=O)N2CCCCCC2)cc1)NCc1ccc(F)cc1	0	0	0	1	-2	96	nt
O=C(Nc1cccc(F)c1)c1c(F)c(F)c(F)c(F)c1F	-1	0	65*	0	6	nt	81*
COC(=O)C1=C(C)N(Cc2ccc(C(F)(F)F)cc2)C(=NCC2CC2)NC1c1cccc(Cl)c1 (centres undefined)	0	-1	nt	8	0	nt	nt
CCNC(=S)NNC(=O)c1cc(-c2cccnc2)nc2ccccc12	3	-13	1	10	-22	116	nt
CCN(CC)CCNc1ccc(C)c2sc3ccc(O)cc3c(=O)c12	0	1	5	8	1	98	nt
C/C(=N/NC(=O)c1cc2ccccc2cc1O)C1C(=O)c2ccccc2C1=O	1	5	86*	100*	13	nt	17
CCC(C)Sc1ccc(-c2nc3cnccn3c2NC2CCCCC2)cc1 (centres undefined)	-20	-63	2	-1	-241	nt	nt
CN(C)Cc1c(C(=O)N/N=C/c2cccc3ccccc23)nnn1-c1nonc1N	0	3	0	0	-1	56*	nt
CC(C)c1ccc(Oc2cccc3c2S(=O)(=O)N([C@H](C)c2ccccc2)C[C@@H](COCc2ccccc2)O3)cc1	0	-2	nt	4	-6	nt	nt
O=C(CCNS(=O)(=O)c1ccccc1)NCCCSc1ccccc1	0	-3	-1	-6	-8	?	nt
COc1ccc(Cl)c2sc(N(CCN(C)C)C(=O)c3ccc4c(c3)OCCO4)nc12	1	-4	74*	-2	-7	94	-13	MPTP swell DR=i;MPTP counter DR=50*
Cc1n[nH]c(C)c1Sc1ccccc1N=Cc1cc(Cl)cc([N+](=O)[O-])c1O	nt	nt	37	nt	nt	109	nt
Cc1onc(-c2ccccc2)c1C(=O)NC(=S)NNC(=O)c1ccccc1O	0	2	95*	19	4	98	11
CCOC(=O)[C@@]12CCC3=C1N(CCC3)C(=O)[C@H](CC(=O)NCCC(C)C)C2	0	-7	nt	-2	-7	nt	nt
CCN(CC)C(=O)c1ccc(COc2ccc(Cl)c(C)c2)o1	-1	-6	91*	-10	6	134	85*
Cc1c(C)n(Cc2ccccc2)c2ccc(C(=O)OCCCN(C)C)cc12	-2	-5	78*	2	-8	102	-3
CCn1c(=O)c2ccccc2n2c(SCC(=O)N3CCCc4ccccc43)nnc12	0	-2	54*	-4	-8	nt	3	MPTP swell DR=>100;MPTP counter DR=>80
O=C1CCCN2N=C(SCC(=O)Nc3cccc(C(F)(F)F)c3)SC2=N1	0	0	74*	0	13	nt	74*
CC(C)c1cccc(-c2csc(C(O)c3ccc(F)cc3)n2)c1 (centres undefined)	0	7	3	2	6	nt	nt
O=C(/C(N=Nc1cccc([N+](=O)[O-])c1)=C(/O)c1ccc(Br)cc1)C(F)(F)F	nt	nt	78*	nt	nt	nt	62*
CC(C)Cc1csc(NC(=O)c2ccc(Cl)cc2)c1C(=O)O	0	2	90*	12	-2	100	88*
CN(C)CCCNc1ncnc2scc(-c3ccccc3)c12	0	0	10	-4	7	115	nt
COc1ccccc1CNCCS(=O)(=O)NN1CCOCC1	-1	-2	-1	3	1	97	nt
